Experimental data from PubChem BioAssay (Tox21).
“And” between values parts separate entries of the source, which are not always exact repeats. Equal values may be shown once. Inconclusive results are not listed. Where a call stands in place of a potency, no number is given. Where a structure was tested more than once in an assay, its records may differ in their call. The source made the active and inactive calls. Unless noted, calls come from the whole dose curve; as a rule, active = well fitted curve in the direction sought with a large enough effect in the repeat runs; inconclusive = weak or mixed curves; inactive = no such curve, though single readings can be large; an effect the other way counts as inactive or inconclusive.

Tests used:
[1] = qHTS assay to identify aromatase inhibitors - cell viability counter screen (AID 743084);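 note: cells stimulated with testosterone during compound exposure; nearly all actives have a fitted effect of over 55% in size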; note: potency is the fitted concentration of half-maximal effect
[2] = target: Aryl hydrocarbon receptor (Homo sapiens) (UniProt P35869); assay: qHTS assay to identify small molecule that activate the aryl hydrocarbon receptor (AhR) signaling pathway (AID 743085);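 note: HG2L7.5c1 human HepG2 liver cells with stably integrated DRE-driven firefly reporter; series mostly up to about 70 µM; nearly all actives have a fitted effect of over 15% in size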
How it was run: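 A multiplexed format paired cell viability (CellTiter-Fluor fluorescence) with AhR-dependent luciferase output (ONE-Glo luminescence) in the same wells of HepG2 DRE-luc cells after 24 h compound exposure at 37C.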

[3] = qHTS assay to identify small molecule that activate the aryl hydrocarbon receptor (AhR) signaling pathway - cell viability counter screen (AID 743086); note: nearly all actives have a fitted effect of over 45% in size; note: potency is the fitted concentration of half-maximal effect
How it was run: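 HepG2-AhR-luc (HG2L7.5c1) cells, 4000/well, treated 24 h at 37 C with compound; viability measured as CellTiter-Fluor fluorescence after 30 min in the same wells as the luciferase read.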

[4] = qHTS assay to identify small molecule antagonists of the peroxisome proliferator-activated receptor gamma (PPARg) signaling pathway - cell viability counter screen (AID 743194); conditions: Potency: co-treated with 50 nM rosiglitazone; note: nearly all actives have a fitted effect of over 55% in size; note: potency is the fitted concentration of half-maximal effect
How it was run: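 Cytotoxicity counter screen in PPARg-bla HEK293H cells, same wells as reporter assay. Compounds plus 50 nM rosiglitazone (final) for 17 h at 37 C, then viability read by CellTiter-Glo luminescence.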

[5] = qHTS assay for small molecule agonists of the antioxidant response element (ARE) signaling pathway (AID 743202; active = well fitted activation curve with a large enough effect in the signal ratio in the repeat runs, not every such curve was filed as active; the % refers to the signal ratio; note: potency is the fitted concentration of half-maximal effect)
How it was run: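 Agonist mode reporter screen: HepG2 cells with ARE-controlled beta-lactamase are incubated with test compounds for 16 h at 37 C, and beta-lactamase activity is measured as fluorescence of cleaved B/G FRET substrate.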

[6] = qHTS assay for small molecule agonists of the antioxidant response element (ARE) signaling pathway - cell viability counter screen (AID 743203; calls by dose curve; note: nearly all actives have a fitted effect of over 55% in size; note: potency is the fitted concentration of half-maximal effect)
How it was run: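 Following 16 hrs of compound treatment at 37C, HepG2 cells with an ARE-controlled beta-lactamase gene were lysed with CellTiter-Glo. Luminescence was read after 30 min at room temperature.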

[7] = qHTS assay for small molecule activators of the heat shock response signaling pathway - cell viability counter screen (AID 743209); note: nearly all actives have a fitted effect of over 50% in size; note: potency is the fitted concentration of half-maximal effect
How it was run: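 Readout: CellTiter-Glo luminescence, 30 min at room temperature. System: HSE-bla HeLa cells, 1500/well, plated overnight. Treatment: compounds in DMSO, 5 h at 37 C.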

[8] = qHTS assay to identify small molecule agonists of the peroxisome proliferator-activated receptor delta (PPARd) signaling pathway - cell viability counter screen (AID 743211); note: nearly all actives have a fitted effect of over 55% in size; note: potency is the fitted concentration of half-maximal effect
How it was run: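 Tox21 library compounds, delivered in DMSO, were incubated 17 h with PPARd-bla HEK293H cells; cytotoxicity was taken from CellTiter-Glo luminescence read 30 min after reagent addition.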

[9] = qHTS assay to identify small molecule antagonists of the peroxisome proliferator-activated receptor delta (PPARd) signaling pathway - cell viability counter screen (AID 743213); note: nearly all actives have a fitted effect of over 50% in size; note: potency is the fitted concentration of half-maximal effect
How it was run: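 In this counter screen, HEK293H cells carrying a UAS-beta-lactamase reporter are co-treated with test compounds and 300 nM L165041 (final) for 17 h at 37 C; cell viability is quantified by CellTiter-Glo luminescence.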

[10] = qHTS assay to identify small molecule agonists of the farnesoid-X-receptor (FXR) signaling pathway - cell viability counter screen (AID 743218); note: nearly all actives have a fitted effect of over 45% in size; note: potency is the fitted concentration of half-maximal effect
How it was run: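 Parallel cytotoxicity test: compound-treated (16 h, 37 C) HEK 293T FXR-bla reporter cells were lysed with CellTiter-Glo and luminescence recorded.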

[11] = qHTS assay to identify small molecule antagonists of the farnesoid-X-receptor (FXR) signaling pathway - cell viability counter screen (AID 743221; active = well fitted cell-killing curve with a large enough effect in the repeat runs, not every such curve was filed as active; note: nearly all actives have a fitted effect of over 50% in size; note: potency is the fitted concentration of half-maximal effect)
How it was run: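 Cytotoxicity is taken from ATP luminescence (CellTiter-Glo, 30 min, room temperature) in FXR-bla HEK 293T cells previously incubated 16 h at 37 C with compound and chenodeoxycholic acid at 50 uM final.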

[12] = target: Vitamin D3 receptor (Homo sapiens) (UniProt P11473); assay: qHTS assay to identify small molecule agonists of the vitamin D receptor (VDR) signaling pathway (AID 743222; calls by dose curve)
How it was run: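 In VDR-bla cells, compound-induced beta-lactamase expression is quantified by FRET substrate fluorescence. Treatment lasts 16 h at 37C; substrate develops 2 h at room temperature.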

[13] = target: Vitamin D3 receptor (Homo sapiens) (UniProt P11473); assay: qHTS assay to identify small molecule antagonists of the vitamin D receptor (VDR) signaling pathway (AID 743223; active = well fitted inhibition curve with a large enough effect in the signal ratio in the repeat runs, not every such curve was filed as active; the % refers to the signal ratio; note: potency is the fitted concentration of half-maximal effect)
How it was run: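 Quantitative HTS in VDR-bla reporter cells stimulated with 1alpha,25-dihydroxyvitamin D3, 3 nM final. Compound exposure 16 h, 37C, 5% CO2. Read-out: beta-lactamase FRET substrate fluorescence, 2 h RT.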

[14] = target: Peroxisome proliferator-activated receptor delta (Homo sapiens) (UniProt Q03181); assay: qHTS assay to identify small molecule agonists of the peroxisome proliferator-activated receptor delta (PPARd) signaling pathway (AID 743212; calls by dose curve)
How it was run: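 Quantitative high-throughput agonist screen in a HEK293H beta-lactamase reporter line under UAS control. Compounds in DMSO, at 37 C. Fluorescence read after 2 h with FRET substrate at room temperature.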

[15] = target: Bile acid receptor (Homo sapiens) (UniProt Q96RI1); assay: qHTS assay to identify small molecule antagonists of the farnesoid-X-receptor (FXR) signaling pathway (AID 743217; active = well fitted inhibition curve with a large enough effect in the signal ratio in the repeat runs, not every such curve was filed as active; the % refers to the signal ratio; note: potency is the fitted concentration of half-maximal effect)
How it was run: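 GeneBLAzer FXR-UAS-bla HEK 293T, CDCA-stimulated (50 uM final). Compound treatment 16 h, 37 °C. Detection: beta-lactamase cleavage of B/G FRET substrate, fluorescence.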

[16] = target: Bile acid receptor (Homo sapiens) (UniProt Q96RI1); assay: qHTS assay to identify small molecule agonists of the farnesoid-X-receptor (FXR) signaling pathway (AID 743220; active = well fitted activation curve with a large enough effect in the signal ratio in the repeat runs, not every such curve was filed as active; the % refers to the signal ratio)
How it was run: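 Beta-lactamase reporter under UAS control in GeneBLAzer FXR HEK 293T cells (5000/well) measured with LiveBLAzer FRET substrate after 2 h at room temperature. Compound exposure lasted 16 h at 37C.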

[17] = target: Peroxisome proliferator-activated receptor delta (Homo sapiens) (UniProt Q03181); assay: qHTS assay to identify small molecule antagonists of the peroxisome proliferator-activated receptor delta (PPARd) signaling pathway (AID 743215; active = well fitted inhibition curve with a large enough effect in the signal ratio in the repeat runs, not every such curve was filed as active; the % refers to the signal ratio;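 note: cells stimulated with agonist L165041 at 300 nM final during compound exposure; series mostly up to about 62 µM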)
How it was run: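 HEK293H UAS-bla, PPARd; agonist L165041 300 nM final with cpd in DMSO; 37 C 17 h; FRET substrate, RT 2 h; fluorescence intensity.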

[18] = target: Peroxisome proliferator-activated receptor gamma (Homo sapiens) (UniProt P37231); assay: qHTS assay to identify small molecule antagonists of the peroxisome proliferator-activated receptor gamma (PPARg) signaling pathway (AID 743191; calls by dose curve; note: nearly all actives have a fitted effect of over 30% in size; note: potency is the fitted concentration of half-maximal effect)
How it was run: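 GeneBLAzer PPARg UAS-bla HEK293H cells, 5 h post-plating, exposed to compounds 17 h at 37C. LiveBLAzer B/G FRET substrate added for 1 h at room temperature; beta-lactamase reporter read by fluorescence intensity.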

[19] = qHTS assay for small molecule activators of the heat shock response signaling pathway (AID 743210; active = well fitted activation curve with a large enough effect in the signal ratio in the repeat runs, with a control signal flat, not every such curve was filed as active; the % refers to the signal ratio;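 note: HeLa cells with beta-lactamase reporter driven by heat shock elements; series mostly up to about 63 µM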)
How it was run: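 Quantitative high-throughput format using an engineered HeLa line in which heat shock response elements drive beta-lactamase; after 5 h with compound, cells received a B/G FRET substrate and fluorescence was read.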

[20] = target: Peroxisome proliferator-activated receptor gamma (Homo sapiens) (UniProt P37231); assay: qHTS assay to identify small molecule agonists of the peroxisome proliferator-activated receptor gamma (PPARg) signaling pathway (AID 743094; active = well fitted activation curve with a large enough effect in the signal ratio in the repeat runs, not every such curve was filed as active; the % refers to the signal ratio)
How it was run: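 Compounds dissolved in DMSO were added to PPARg UAS-bla HEK293H cells for 17 h at 37C, and reporter expression was quantified by fluorescence intensity after 1 h with LiveBLAzer B/G FRET substrate.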

Chain of Vitamin D3 receptor (Homo sapiens) (P11473 whole entry, looked up): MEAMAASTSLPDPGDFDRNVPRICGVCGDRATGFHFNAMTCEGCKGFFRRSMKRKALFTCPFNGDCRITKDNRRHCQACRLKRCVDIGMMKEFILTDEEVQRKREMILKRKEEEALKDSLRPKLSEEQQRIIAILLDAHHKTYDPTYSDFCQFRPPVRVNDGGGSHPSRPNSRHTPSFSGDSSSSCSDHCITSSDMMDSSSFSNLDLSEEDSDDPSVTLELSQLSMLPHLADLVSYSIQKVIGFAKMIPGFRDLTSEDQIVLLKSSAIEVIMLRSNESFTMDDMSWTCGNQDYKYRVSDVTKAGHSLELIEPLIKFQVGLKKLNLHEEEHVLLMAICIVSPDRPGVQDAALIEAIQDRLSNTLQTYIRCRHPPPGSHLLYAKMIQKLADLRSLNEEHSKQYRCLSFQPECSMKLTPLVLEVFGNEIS
Chain of Peroxisome proliferator-activated receptor delta (Homo sapiens) (Q03181 whole entry, looked up): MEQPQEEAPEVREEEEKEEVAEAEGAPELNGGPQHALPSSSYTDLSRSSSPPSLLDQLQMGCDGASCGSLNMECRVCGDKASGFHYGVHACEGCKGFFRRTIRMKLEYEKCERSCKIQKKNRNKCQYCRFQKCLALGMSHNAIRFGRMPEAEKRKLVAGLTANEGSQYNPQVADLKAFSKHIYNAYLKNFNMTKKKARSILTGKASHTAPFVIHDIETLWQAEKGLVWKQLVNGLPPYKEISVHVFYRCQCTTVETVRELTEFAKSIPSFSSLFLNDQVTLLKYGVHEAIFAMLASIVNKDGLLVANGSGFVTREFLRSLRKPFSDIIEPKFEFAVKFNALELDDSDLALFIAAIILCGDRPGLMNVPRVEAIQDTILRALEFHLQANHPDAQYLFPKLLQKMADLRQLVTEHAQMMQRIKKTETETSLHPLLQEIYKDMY
Chain of Aryl hydrocarbon receptor (Homo sapiens) (P35869 whole entry, looked up): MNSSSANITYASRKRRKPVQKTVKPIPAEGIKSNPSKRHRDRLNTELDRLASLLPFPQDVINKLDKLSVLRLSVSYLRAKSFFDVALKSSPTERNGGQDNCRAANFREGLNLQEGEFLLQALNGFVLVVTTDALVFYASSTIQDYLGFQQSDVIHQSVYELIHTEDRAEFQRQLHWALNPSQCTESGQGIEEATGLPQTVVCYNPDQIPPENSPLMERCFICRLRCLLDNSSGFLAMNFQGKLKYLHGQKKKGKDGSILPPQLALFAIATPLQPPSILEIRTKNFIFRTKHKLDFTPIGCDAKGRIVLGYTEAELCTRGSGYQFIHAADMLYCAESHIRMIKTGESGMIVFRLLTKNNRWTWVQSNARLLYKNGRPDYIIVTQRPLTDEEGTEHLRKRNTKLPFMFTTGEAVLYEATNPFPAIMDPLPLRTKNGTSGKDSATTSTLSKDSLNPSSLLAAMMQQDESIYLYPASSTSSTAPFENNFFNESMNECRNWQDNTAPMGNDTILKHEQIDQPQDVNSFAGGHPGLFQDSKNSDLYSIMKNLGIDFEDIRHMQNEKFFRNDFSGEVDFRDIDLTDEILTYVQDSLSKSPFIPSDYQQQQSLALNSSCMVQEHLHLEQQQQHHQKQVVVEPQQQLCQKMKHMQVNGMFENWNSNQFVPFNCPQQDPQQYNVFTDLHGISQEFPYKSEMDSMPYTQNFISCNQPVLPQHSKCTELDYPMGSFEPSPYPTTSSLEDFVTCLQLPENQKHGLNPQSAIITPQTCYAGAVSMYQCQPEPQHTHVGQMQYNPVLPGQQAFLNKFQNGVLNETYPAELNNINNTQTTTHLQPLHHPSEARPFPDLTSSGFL
Chain of Bile acid receptor (Homo sapiens) (Q96RI1 whole entry, looked up): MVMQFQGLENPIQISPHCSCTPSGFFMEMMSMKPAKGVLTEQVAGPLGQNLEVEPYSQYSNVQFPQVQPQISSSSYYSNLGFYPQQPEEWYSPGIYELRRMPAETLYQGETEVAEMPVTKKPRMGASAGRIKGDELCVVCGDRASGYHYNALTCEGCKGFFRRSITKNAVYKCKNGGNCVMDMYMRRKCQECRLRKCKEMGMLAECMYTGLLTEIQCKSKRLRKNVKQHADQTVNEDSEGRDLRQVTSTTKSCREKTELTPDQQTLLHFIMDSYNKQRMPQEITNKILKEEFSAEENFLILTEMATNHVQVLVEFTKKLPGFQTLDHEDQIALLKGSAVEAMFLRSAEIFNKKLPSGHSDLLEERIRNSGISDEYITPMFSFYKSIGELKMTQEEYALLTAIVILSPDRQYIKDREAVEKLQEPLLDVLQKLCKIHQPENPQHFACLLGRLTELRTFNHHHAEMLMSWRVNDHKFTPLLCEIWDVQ
Chain of Peroxisome proliferator-activated receptor gamma (Homo sapiens) (P37231 whole entry, looked up): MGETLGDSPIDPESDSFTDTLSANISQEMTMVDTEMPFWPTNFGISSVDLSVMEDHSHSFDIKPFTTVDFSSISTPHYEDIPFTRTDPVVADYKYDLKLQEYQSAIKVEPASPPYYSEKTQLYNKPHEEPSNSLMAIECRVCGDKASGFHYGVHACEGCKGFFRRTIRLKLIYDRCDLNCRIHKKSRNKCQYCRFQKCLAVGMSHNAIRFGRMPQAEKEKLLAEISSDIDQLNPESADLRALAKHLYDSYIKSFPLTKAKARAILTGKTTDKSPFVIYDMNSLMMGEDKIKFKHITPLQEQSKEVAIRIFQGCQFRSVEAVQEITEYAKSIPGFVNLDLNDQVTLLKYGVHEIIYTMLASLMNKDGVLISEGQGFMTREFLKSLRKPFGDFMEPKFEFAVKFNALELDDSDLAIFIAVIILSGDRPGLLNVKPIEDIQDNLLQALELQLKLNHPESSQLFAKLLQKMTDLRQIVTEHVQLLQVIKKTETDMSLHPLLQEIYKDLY

Row | SMILES | Potency [1] | Potency [2] | Potency [3] | Potency [4] | Potency [5] | Potency [6] | Potency [7] | Potency [8] | Potency [9] | Potency [10] | Potency [11] | outcome [12] | Potency [13] | outcome [14] | Potency [15] | outcome [16] | Potency [17] | Potency [18] | Potency [19] | Potency [20]
1 | Cc1ncc(C[n+]2csc(CCO)c2C)c(N)n1 | inactive | inactive | inactive | inactive | inactive | inactive | inactive | inactive | inactive | inactive | inactive | inactive | inactive | – | – | – | – | – | – | –
2 | O=C(O)C(O)C(O)C(=O)O (stereo unspecified) | inactive | inactive | inactive | inactive | inactive | inactive | inactive | inactive | inactive | inactive | inactive | – | – | inactive | inactive | inactive | – | – | – | –
3 | Cc1cccc(C)c1NC1=NCCCS1 | inactive | inactive | inactive | inactive | – | inactive | inactive | inactive | inactive | inactive | inactive | inactive | inactive | inactive | – | – | inactive | – | – | –
4 | COc1cc(C[C@@H](C)N)c(OC)cc1Br | inactive | inactive | – | inactive | – | inactive | inactive | 62.8 µM (active) | – | 31.5 µM (active) | – | – | – | – | – | – | – | inactive | inactive | –
5 | CCCCCCCCCCCC[N+](C)(C)CCOc1ccccc1 | 26.6 µM (active) and 27.3 µM (active) | inactive | 68.6 µM (active) | 21.9 µM (active) and 13.3 µM (active) | – | 30.6 µM (active) and 29.8 µM (active) | 34.7 µM (active) | 13.8 µM (active) and 11.9 µM (active) | 17.4 µM (active) | 24.6 µM (active) | 49 µM (active) | inactive | – | – | – | – | – | – | – | –
6 | C[CH2][Hg][S]c1ccccc1C(=O)O | 5.96 µM (active) and 1.09 µM (active) | inactive | 16.8 µM (active) and 6.86 µM (active) | 2.45 µM (active) and 8.41 µM (active) | – | 1.72 µM (active) and 5.96 µM (active) | 19.5 µM (active) and 15 µM (active) | 871 nM (active) and 2.11 µM (active) | 2.19 µM (active) and 1.68 µM (active) | 1.55 µM (active) and 2.66 µM (active) | 6.92 µM (active) and 4.22 µM (active) | inactive | 3.38 µM (active) | – | – | – | – | – | – | –
7 | CC1(C)[C@H](C(=O)O[C@H](C#N)c2cccc(Oc3ccccc3)c2)[C@@H]1C=C(Br)Br | inactive | inactive | inactive | inactive | – | inactive | inactive | inactive | inactive | – | inactive | – | – | – | – | – | – | – | – | –
8 | COc1ccccc1N1CCNCC1 | inactive | – | inactive | inactive | inactive | inactive | inactive | inactive | – | inactive | inactive | inactive | inactive | inactive | inactive | inactive | inactive | inactive | inactive | inactive
9 | O=C1CC[C@@]2(O)[C@H]3Cc4ccc(O)c5c4[C@@]2(CCN3CC2CC2)[C@H]1O5 | inactive | inactive | inactive | inactive | – | inactive | inactive | inactive | inactive | inactive | inactive | – | – | – | inactive | inactive | – | – | inactive | –
10 | O=P(OCC(Br)CBr)(OCC(Br)CBr)OCC(Br)CBr (stereo unspecified) | inactive | inactive | – | – | – | – | inactive | – | – | – | inactive | – | – | inactive | 46.5 µM (active) | inactive | – | 44.2 µM (active) | – | –
11 | CN(C)C(=O)Nc1cccc(OC(=O)NC(C)(C)C)c1 | inactive | inactive | inactive | – | – | inactive | inactive | inactive | inactive | inactive | inactive | inactive | – | inactive | – | – | inactive | – | inactive | inactive
12 | CCCCC#N | inactive | inactive | inactive | inactive | inactive | – | inactive | inactive | inactive | inactive | inactive | – | – | inactive | – | – | inactive | – | inactive | –
13 | [Cl-].[Cl-].[Hg+2] | 10.6 µM (active) and 1.08 µM (active) and 12.2 µM (active) | inactive | 6.08 µM (active) and 54.5 µM (active) | 21.8 µM (active) and 21.9 µM (active) | – | 19.2 µM (active) and 12.2 µM (active) | 3.87 µM (active) and 30.9 µM (active) | 1.73 µM (active) and 2.19 µM (active) | 2.44 µM (active) and 1.74 µM (active) | 2.74 µM (active) and 9.77 µM (active) | 2.18 µM (active) and 3.47 µM (active) | – | – | – | – | – | – | – | – | –
14 | C[N+](C)(C)CCOC(=O)C(O)(c1ccccc1)c1ccccc1 | inactive | inactive | inactive | inactive | – | – | inactive | inactive | – | – | inactive | inactive | inactive | inactive | – | – | inactive | – | inactive | –
15 | O=C(O)c1cc(I)cc(I)c1I | inactive | inactive | inactive | inactive | – | inactive | inactive | inactive | inactive | inactive | inactive | – | – | inactive | inactive | inactive | inactive | – | – | –
16 | C=CCN1C[C@H](C)N([C@H](c2ccc(C(=O)N(CC)CC)cc2)c2cccc(OC)c2)C[C@H]1C | inactive | inactive | inactive | inactive | – | inactive | inactive | inactive | inactive | inactive | inactive | – | inactive | inactive | – | – | inactive | – | – | –
17 | O=C(CCl)CCl | 15.4 µM (active) | inactive | inactive | 21.9 µM (active) | 14.2 µM (active) | 19.3 µM (active) | inactive and 12.3 µM (active) | inactive and 54.9 µM (active) | inactive | inactive and 54.9 µM (active) | inactive | – | inactive | inactive | – | – | inactive | – | inactive | –
18 | Cc1ccc2c(C)cccc2c1 | inactive | inactive | inactive | inactive | – | inactive | inactive | inactive | inactive | inactive | inactive | – | – | inactive | – | – | inactive | inactive | inactive | –
